The source made the active and inactive calls.
Tests used:
[1] = binders of probe aFSTL3 on microarray, primary screen, stem cell growth factor project, biochemical, small-molecule microarray, fluorescence 635/667 (AID 1064); settings: higher = more signal;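 note: measures binding of the biotinylated anti-FSTL3 antibody to printed compounds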
[2] = binders from COS7 lysate, DM2A8 probe, primary screen, torsin A project, cell lysate, small-molecule microarray, fluorescence 635/667 (AID 1065); settings: higher = more signal, COS7 lysate expressing mutant human TOR1A
[3] = binders of probe aFGF2 on microarray, primary screen, stem cell growth factor project, biochemical, small-molecule microarray, fluorescence 635/667 (AID 1067); settings: higher = more signal;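 note: measures binding of biotinylated aFGF2 protein to printed compounds on slides; z-score merges feature fluorescence and signal-to-noise across triplicate slides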
[4] = binders of probe aFGF10 on microarray, primary screen, stem cell growth factor project, biochemical, small-molecule microarray, fluorescence 635/667 (AID 1071); settings: higher = more signal;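 note: score merges 667 nm spot intensity and signal to noise from triplicate slides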
[5] = target: Neurogenic locus notch homolog protein 2 (Homo sapiens) (UniProt Q04721); assay: Notch2 binders on small-molecule microarrays, primary screen, biochemical, small-molecule microarray, 635 nm fluorescence, stem cell growth factors (AID 1073); settings: Notch2 binding, higher = more signal
Sequence of Neurogenic locus notch homolog protein 2 (Homo sapiens) (Q04721 whole entry, looked up, canonical isoform): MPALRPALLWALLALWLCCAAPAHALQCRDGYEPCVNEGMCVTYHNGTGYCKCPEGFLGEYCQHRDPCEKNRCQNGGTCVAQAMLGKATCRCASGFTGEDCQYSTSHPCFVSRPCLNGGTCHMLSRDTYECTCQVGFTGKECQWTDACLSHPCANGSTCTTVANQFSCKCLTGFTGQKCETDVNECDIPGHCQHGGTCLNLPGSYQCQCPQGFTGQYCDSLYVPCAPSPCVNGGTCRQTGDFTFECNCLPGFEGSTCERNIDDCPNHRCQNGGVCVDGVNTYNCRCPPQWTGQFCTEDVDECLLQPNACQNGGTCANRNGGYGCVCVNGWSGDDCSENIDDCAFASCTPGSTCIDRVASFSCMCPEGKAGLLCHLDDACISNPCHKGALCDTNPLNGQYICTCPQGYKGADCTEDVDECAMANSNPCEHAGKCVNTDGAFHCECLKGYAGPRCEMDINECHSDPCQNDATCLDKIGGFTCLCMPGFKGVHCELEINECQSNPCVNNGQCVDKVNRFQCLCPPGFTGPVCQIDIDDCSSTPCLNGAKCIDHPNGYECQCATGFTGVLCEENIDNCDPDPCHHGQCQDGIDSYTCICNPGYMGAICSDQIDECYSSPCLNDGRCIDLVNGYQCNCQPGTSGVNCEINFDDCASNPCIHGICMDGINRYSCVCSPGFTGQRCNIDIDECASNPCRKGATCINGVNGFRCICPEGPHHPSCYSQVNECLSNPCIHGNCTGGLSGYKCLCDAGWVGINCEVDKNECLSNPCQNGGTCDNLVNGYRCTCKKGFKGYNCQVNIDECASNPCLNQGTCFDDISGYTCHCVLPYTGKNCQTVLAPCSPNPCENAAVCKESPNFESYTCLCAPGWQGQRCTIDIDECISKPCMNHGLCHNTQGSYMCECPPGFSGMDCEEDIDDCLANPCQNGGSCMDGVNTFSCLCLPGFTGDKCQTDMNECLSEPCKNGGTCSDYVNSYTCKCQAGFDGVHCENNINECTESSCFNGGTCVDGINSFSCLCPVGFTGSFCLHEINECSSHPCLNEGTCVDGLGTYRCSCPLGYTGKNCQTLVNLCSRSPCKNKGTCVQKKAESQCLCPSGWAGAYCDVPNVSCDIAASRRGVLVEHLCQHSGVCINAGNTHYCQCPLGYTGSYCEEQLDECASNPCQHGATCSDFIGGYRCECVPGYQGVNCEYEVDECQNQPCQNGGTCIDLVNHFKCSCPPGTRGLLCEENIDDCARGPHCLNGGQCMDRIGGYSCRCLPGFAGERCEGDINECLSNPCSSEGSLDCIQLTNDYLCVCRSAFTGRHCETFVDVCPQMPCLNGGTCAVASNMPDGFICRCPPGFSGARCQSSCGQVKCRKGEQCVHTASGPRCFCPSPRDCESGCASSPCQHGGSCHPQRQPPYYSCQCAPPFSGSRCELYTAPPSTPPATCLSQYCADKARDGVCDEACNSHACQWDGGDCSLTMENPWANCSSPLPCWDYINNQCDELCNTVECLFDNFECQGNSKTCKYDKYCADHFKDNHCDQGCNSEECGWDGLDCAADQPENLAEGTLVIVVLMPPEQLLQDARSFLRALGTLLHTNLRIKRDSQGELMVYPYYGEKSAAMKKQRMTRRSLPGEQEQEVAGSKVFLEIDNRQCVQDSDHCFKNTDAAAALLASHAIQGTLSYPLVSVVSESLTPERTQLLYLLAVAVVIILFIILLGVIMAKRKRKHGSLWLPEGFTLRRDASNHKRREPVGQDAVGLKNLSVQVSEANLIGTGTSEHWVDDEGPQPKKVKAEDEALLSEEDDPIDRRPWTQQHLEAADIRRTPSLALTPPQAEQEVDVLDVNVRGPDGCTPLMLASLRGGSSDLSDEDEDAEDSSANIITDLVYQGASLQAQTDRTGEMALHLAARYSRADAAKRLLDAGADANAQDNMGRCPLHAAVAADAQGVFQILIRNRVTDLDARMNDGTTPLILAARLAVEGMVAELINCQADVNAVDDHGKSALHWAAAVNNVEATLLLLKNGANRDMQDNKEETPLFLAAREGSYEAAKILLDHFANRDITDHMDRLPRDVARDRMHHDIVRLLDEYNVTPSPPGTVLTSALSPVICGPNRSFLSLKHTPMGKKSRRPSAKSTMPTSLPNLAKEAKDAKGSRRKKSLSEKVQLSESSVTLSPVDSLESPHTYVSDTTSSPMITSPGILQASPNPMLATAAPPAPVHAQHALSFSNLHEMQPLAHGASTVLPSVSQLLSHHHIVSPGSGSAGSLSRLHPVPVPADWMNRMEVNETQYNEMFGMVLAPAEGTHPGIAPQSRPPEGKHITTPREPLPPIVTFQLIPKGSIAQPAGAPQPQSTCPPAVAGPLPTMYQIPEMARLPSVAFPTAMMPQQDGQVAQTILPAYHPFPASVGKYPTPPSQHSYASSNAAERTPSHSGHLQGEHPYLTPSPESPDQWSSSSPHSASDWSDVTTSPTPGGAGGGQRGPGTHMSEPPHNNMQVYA

[6] = target: Pro-neuregulin-1, membrane-bound isoform (Homo sapiens) (UniProt Q02297); assay: NRG1 binders on small-molecule microarrays, primary screen, psychiatric disease protein project, biochemical, small-molecule microarray, fluorescence 635/667 (AID 1075); settings: NRG1 binding, 635 nm fluorescence, higher = more signal;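 note: score combines 667 nm spot fluorescence with signal to noise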
Sequence of Pro-neuregulin-1, membrane-bound isoform (Homo sapiens) (Q02297 whole entry, looked up, the tested form may be a part, canonical isoform): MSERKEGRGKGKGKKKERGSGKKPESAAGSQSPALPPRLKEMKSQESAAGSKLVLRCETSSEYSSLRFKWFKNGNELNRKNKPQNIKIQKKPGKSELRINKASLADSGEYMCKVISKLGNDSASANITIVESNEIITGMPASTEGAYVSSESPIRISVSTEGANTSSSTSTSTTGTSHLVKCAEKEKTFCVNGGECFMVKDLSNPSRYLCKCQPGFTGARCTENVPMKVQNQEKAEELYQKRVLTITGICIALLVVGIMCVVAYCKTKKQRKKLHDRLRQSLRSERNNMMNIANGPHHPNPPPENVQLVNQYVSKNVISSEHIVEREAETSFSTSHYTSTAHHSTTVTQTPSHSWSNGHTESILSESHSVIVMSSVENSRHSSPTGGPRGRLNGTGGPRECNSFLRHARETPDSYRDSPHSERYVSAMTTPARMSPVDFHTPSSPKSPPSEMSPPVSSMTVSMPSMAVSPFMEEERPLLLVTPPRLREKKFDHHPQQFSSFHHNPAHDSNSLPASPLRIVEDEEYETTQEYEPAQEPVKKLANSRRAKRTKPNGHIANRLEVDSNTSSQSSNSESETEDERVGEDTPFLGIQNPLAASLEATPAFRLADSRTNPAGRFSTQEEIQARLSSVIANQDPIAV

[7] = system: Neuregulin-1 EGF-like domain; assay: binders of neuregulin-1 EGF-like domain, primary screen, biochemical, small-molecule microarray, 635 nm fluorescence (AID 1081); settings: small-molecule microarray binding, higher = more signal;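 note: binding of the protein to compounds printed on small-molecule microarray slides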
[8] = FRG1 promoter luciferase signal modulators, primary screen, FRG1 inhibition for FSHD, cell-based, C2C12 myotubes, firefly/Renilla luciferase, luminescence (AID 1084); settings: higher = more signal, called active from +8 up or from −8 down
[9] = binders of probe aFST on microarray, primary screen, stem cell growth factor project, biochemical, small-molecule microarray, fluorescence 635/667 (AID 1086); settings: higher = more signal;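 note: score merges 667 nm fluorescence with signal-to-noise of each printed compound spot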
[10] = binders of probe aHhip on microarray, primary screen, stem cell growth factor project, biochemical, small-molecule microarray, fluorescence 635/667 (AID 1087); settings: higher = more signal;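 note: score merges spot fluorescence at 667nm with spot signal to noise ratio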

Structure (SMILES)	composite z-score [1]	composite z-score [2]	composite z-score [3]	composite z-score [4]	composite z-score [5]	composite z-score [6]	composite z-score [7]	z-score [8]	composite z-score [9]	composite z-score [10]
O=C1C2C=CC(C(O)C3CCCCC3)N(Nc3ccccc3F)C2C(=O)N1c1ccccc1 (stereo not given)	0.967	0.619	0.257	0.682	1.66	1.93	1.31	-0.227 (inactive)	1.55	-0.0617
CC[C@@H]1C=C(C(=O)O)[C@H](c2cccc(Cl)c2)N1S(=O)(=O)c1ccc(C)cc1	0.0801	0.969	0.0263	0.516	1.36	1.27	0.855	-1.53 (inactive)	0.177	0.0424
COc1cc2c(cc1O)C(C)N(Cc1sc3ccccc3c1Cl)CC2 (stereo not given)	0.208	-1.01	-0.17	-0.563	-0.246	0.717	0.343	0.541 (inactive)	-0.133	-0.0994
C=CCNC(=O)[C@@H]1[C@H]2C(=O)O[C@H](c3ccccc3)[C@H](c3ccccc3)N2[C@H](c2ccc(OCCO)cc2)[C@@]12C(=O)N(C(=O)OCCOC)c1ccccc12	-0.156	1.08	0.0021	0.591	0.964	1.05	1.25	0.0023 (inactive)	0.954	0.0053
COCCOC(=O)N1C(=O)[C@@]2(c3cc(C#CC4(O)CCCCCC4)ccc31)[C@H](C(N)=O)[C@H]1C(=O)O[C@H](c3ccccc3)[C@H](c3ccccc3)N1[C@@H]2c1ccc(OCCO)cc1	-0.243	1.08	0.0664	0.69	1.42	0.775	1.22	1.1 (inactive)	0.388	0.189
O=C1C2C=CC(C(O)C3CC=CCC3)N(Nc3ccc([N+](=O)[O-])cc3)C2C(=O)N1c1ccccc1 (stereo not given)	1.47	1.28	0.428	1.14	1.54	1.61	1.26	-1.06 (inactive)	2.28	0.0729
COCCOC(=O)N1C(=O)[C@@]2(c3cc(C#CCCO)ccc31)[C@H](C(=O)N1CCN(c3ncccn3)CC1)[C@H]1C(=O)O[C@H](c3ccccc3)[C@H](c3ccccc3)N1[C@@H]2c1ccc(OCCO)cc1	-0.372	0.713	0.0001	0.641	0.718	1.53	1.3	-0.31 (inactive)	0.832	-0.171
C=CCNC(=O)[C@@H]1[C@H]2C(=O)O[C@H](c3ccccc3)[C@H](c3ccccc3)N2[C@H](c2ccc(O)cc2)[C@@]12C(=O)Nc1ccc(C#CC3=CCCCC3)cc12	-0.619	1.23	-0.0639	1.1	0.87	1.15	1.06	-0.231 (inactive)	-0.17	-0.426
CC(C)(C)OC(=O)CC[C@]1(C(N)=O)N=C(c2ccc(OCCCO)cc2)O[C@H]1c1ccccc1N=[N+]=[N-]	0.365	-0.434	-0.0088	0.396	0.9	1.73	1.48	6.25 (inactive)	0.616	0.213
Cc1ccc(S[C@]2(C(=O)NCc3ccccc3)CC(=O)N(Cc3ccccc3Cl)[C@@H]2c2ccc(CO)cc2)cc1	1.05	-0.363	-0.0639	0.0799	-0.331	1.26	0.79	-3.18 (inactive)	-0.603	-0.353
CCOC(=O)C[C@H]1[C@H](OC(=O)c2cc3ccccc3oc2=O)[C@@H](NC(=O)Cc2ccc(OC)cc2)c2cc(OCCCO)ccc2N1C(=O)Cc1ccc(OC)cc1	-0.545	0.58	-0.125	0.527	0.791	0.185	0.507	-1.39 (inactive)	1.43	-0.179
C=CC[C@H](OC(=O)Nc1ccc(SC)cc1)c1ccc(O)c(F)c1	0.57	0.274	-0.102	-0.575	-1.19	0.659	1.07	8.09 (active)	-0.512	-0.156
C=CCN1C(=O)[C@@]2(O[C@@H](CCO)[C@H]([Si](C)(C)c3ccc(OC)cc3)[C@H]2C)c2cc(N3CCCCC3=O)ccc21	-0.217	0.504	-0.0415	0.268	0.704	1.12	1.14	-1.11 (inactive)	0.2	0.0373
